Test [1] concerns Neuropilin-2 / VEGF-C interaction (human). Description: inhibitors of NRP2–VEGF-C binding, biochemical, microplate binding format, z-score (AID 743281). As to conditions: microplate NRP2/VEGF-C binding assay; stronger effect = lower value.
A short description of test [2]: differential killing of epithelial or mesenchymal cells, primary screen, imaging, PC-3E GFP, TEM4-18 mCherry, co-culture (AID 1345086;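 active = compounds killing one labelled cell type while sparing the other, by normalised counts and ratio limits, not self-fluorescent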;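 for all read-outs here: cells exposed to compound for 72 h before imaging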;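 for red/green cell ratio (normalised): normalised mesenchymal count divided by normalised epithelial count so high means epithelial killing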). To be noted: imaging cell counts, at 1 µM; for red/green cell ratio (normalised): actives lie on both sides, counts scaled to control wells, 1 = unselective.
The nature of test [3]: growth inhibition of DIPG glioma cells, dose response, cell-based, SU-DIPG-XIII, MIPE4.0, CellTiter-Glo, qHTS (AID 1347061; cut-off not given, nearly all actives have AC50 up to about 37 µM;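 note: cells exposed to compound for 48 hours before readout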). To be noted: SU-DIPG-XIII viability, CellTiter-Glo ATP luminescence.
A short description of test [4]: SU-DIPG-VI glioma cell viability, MIPE4.0 library, CellTiter-Glo luminescence, qHTS (AID 1347066; cut-off not given, nearly all actives have AC50 up to about 30 µM;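 note: cells exposed to compound for 48 hours before readout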). As to conditions: CellTiter-Glo ATP luminescence.
In test [5] the target is NAD(+) hydrolase SARM1 (Homo sapiens) (UniProt Q6SZW1). Description: SARM1 TIR NADase inhibitors, cell lysate, NAD-Glo luminescence (AID 1508614;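 active = compound whose remaining NAD level is above about 45 nM, limit read from the data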;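 note: higher remaining NAD means stronger inhibition of SARM1 NADase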). To be noted: SAM-TIR HEK293T lysate NADase, at 1 µM, stronger effect = higher value.
A short description of test [6]: growth inhibition of DIPG glioma cells, dose response, cell-based, SU-DIPG-XVII, MIPE5.0, CellTiter-Glo, qHTS (AID 1347060; cut-off not given, nearly all actives have AC50 up to about 26 µM;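 for AC50: cells exposed to compound for 48 hours before viability readout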). To be noted: SU-DIPG-XVII viability, CellTiter-Glo ATP luminescence.
Test [7] can be described thus: growth inhibition of DIPG glioma cells, dose response, cell-based, JHH-DIPG-1, MIPE4.0, CellTiter-Glo, qHTS (AID 1347062; cut-off not given, nearly all actives have AC50 up to about 27 µM). As to conditions: JHH-DIPG-1 viability, CellTiter-Glo ATP luminescence.
Test [8] can be described thus: growth inhibition of DIPG glioma cells, dose response, cell-based, SU-DIPG-XIII, MIPE5.0, CellTiter-Glo, qHTS (AID 1347064; cut-off not given, nearly all actives have AC50 up to about 23 µM). To be noted: SU-DIPG-XIII viability, CellTiter-Glo ATP luminescence.
Test [9] in a line: viability loss in pontine glioma line – cell-based, SU-DIPG-XXV, MIPE5.0, CellTiter-Glo, qHTS, dose response (AID 1347065; cut-off not given, nearly all actives have AC50 up to about 26 µM;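 note: cells exposed to compound for 48 hours before ATP readout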). As to conditions: CellTiter-Glo ATP luminescence.
A short description of test [10]: JHH-DIPG-1 glioma cell viability, MIPE5.0 library, CellTiter-Glo luminescence, qHTS (AID 1347067; cut-off not given, nearly all actives have AC50 up to about 26 µM;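 note: cells exposed to compound for 48 hours before readout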). To be noted: JHH-DIPG-1 glioma viability, CellTiter-Glo ATP luminescence.
The nature of test [11]: SU-DIPG-XXV glioma cell viability, MIPE5.0 library, qHTS (AID 1347068; cut-off not given, nearly all actives have IC50 up to about 30 µM).
Test [12] can be described thus: growth inhibition of DIPG glioma cells, dose response, cell-based, SU-DIPG-IV, MIPE4.0, CellTiter-Glo, qHTS (AID 1347063; cut-off not given, nearly all actives have AC50 up to about 30 µM;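 note: compound exposure lasted 48 hours before the viability readout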). As to conditions: SU-DIPG-IV viability, CellTiter-Glo ATP luminescence.
Test [13] is described as follows: LFS_MB_P medulloblastoma growth inhibition, cell-based, chromothripsis tumors, cisplatin or BGB combos (AID 1671449; in the data active = inhibition above about 80%;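 note: cells exposed for 96 hours; 0% = vehicle DMSO and 100% = killing by high DMSO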). To be noted: LFS_MB_P medulloblastoma cells.
A short description of test [14]: HDN33 neuroblastoma growth inhibition, cell-based, chromothripsis tumors, cisplatin or BGB combos (AID 1671450; in the data active = inhibition above about 80%;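 note: cells exposed to compound for four days; 0% = vehicle DMSO and 100% = cell killing by high DMSO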). To be noted: HDN33 neuroblastoma cells, stronger effect = higher value.
A short description of test [15]: ICB984 medulloblastoma cell growth inhibition, synergistic combos for chromothripsis tumors, cisplatin or BGB combos (AID 1671451).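 Note: cells exposed for 96 hours before readout; 0% = vehicle DMSO and 100% = killing by high DMSO.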 To be noted: ICB984 medulloblastoma cells, drug combinations, stronger effect = higher value.
Test [16] can be described thus: HTB85 osteosarcoma cell growth inhibition, synergistic combos for chromothripsis tumors, BGB or cisplatin IC20 combos (AID 1671453; in the data active = inhibition above about 80%;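 note: cells exposed for 96 hours before readout; 0% = vehicle DMSO and 100% = high DMSO killing control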). To be noted: HTB85 osteosarcoma cells, drug combinations, stronger effect = higher value.
Test [17] is described as follows: MDA-MB-436 breast carcinoma cell growth inhibition, synergistic combos for chromothripsis tumors, BGB or cisplatin combos (AID 1671458).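 Note: cells exposed for 96 hours; 0% = vehicle DMSO and 100% = killing by high DMSO.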 To be noted: MDA-MB-436 breast carcinoma growth inhibition, drug combinations, stronger effect = higher value.
The nature of test [18]: growth inhibition of BT084 medulloblastoma cells, cell-based, ICGC_MB145, cisplatin and BGB IC40 combos (AID 1671461; in the data active = inhibition above about 80%;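 note: cells exposed to drugs for 96 hours; 0% = vehicle DMSO and 100% = high DMSO full killing control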). As to conditions: drug combinations, stronger effect = higher value.
Test [19] can be described thus: growth inhibition of RCMB18 medulloblastoma cells, cell-based, cisplatin and BGB IC40 combos (AID 1671462; in the data active = inhibition above about 80%;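 note: cells exposed to compound for four days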). To be noted: stronger effect = higher value.
A short description of test [20]: growth inhibition of CRL1545 osteosarcoma cells, cell-based, cisplatin and BGB IC20 combos (AID 1671464; in the data active = inhibition above about 80%;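 note: cells exposed to compound for 96 hours before readout; 0% = vehicle DMSO and 100% = high DMSO killing control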). To be noted: stronger effect = higher value.
[21] abbreviates: measured here: epithelial PC-3E GFP cell survival.
Setting [22] is: measured here: mesenchymal TEM4-18 mCherry cell survival.
The mark [23] stands for this setting: measured here: with BGB IC20 combination, at 0.5 µM.
Setting [24] is: measured here: with cisplatin IC20 combination, at 0.5 µM.

20 compounds from PubChem BioAssay can be followed below.

Several values for one entry are separate records, joined by “and”; a condition that tells them apart may be missing. Equal entries are not always repeated. Results filed as inconclusive are left out. Activity calls are given as the source filed them. Unless noted, the rule behind the calls is not given here.

Sequence of NAD(+) hydrolase SARM1 (Homo sapiens) (Q6SZW1 whole entry, looked up): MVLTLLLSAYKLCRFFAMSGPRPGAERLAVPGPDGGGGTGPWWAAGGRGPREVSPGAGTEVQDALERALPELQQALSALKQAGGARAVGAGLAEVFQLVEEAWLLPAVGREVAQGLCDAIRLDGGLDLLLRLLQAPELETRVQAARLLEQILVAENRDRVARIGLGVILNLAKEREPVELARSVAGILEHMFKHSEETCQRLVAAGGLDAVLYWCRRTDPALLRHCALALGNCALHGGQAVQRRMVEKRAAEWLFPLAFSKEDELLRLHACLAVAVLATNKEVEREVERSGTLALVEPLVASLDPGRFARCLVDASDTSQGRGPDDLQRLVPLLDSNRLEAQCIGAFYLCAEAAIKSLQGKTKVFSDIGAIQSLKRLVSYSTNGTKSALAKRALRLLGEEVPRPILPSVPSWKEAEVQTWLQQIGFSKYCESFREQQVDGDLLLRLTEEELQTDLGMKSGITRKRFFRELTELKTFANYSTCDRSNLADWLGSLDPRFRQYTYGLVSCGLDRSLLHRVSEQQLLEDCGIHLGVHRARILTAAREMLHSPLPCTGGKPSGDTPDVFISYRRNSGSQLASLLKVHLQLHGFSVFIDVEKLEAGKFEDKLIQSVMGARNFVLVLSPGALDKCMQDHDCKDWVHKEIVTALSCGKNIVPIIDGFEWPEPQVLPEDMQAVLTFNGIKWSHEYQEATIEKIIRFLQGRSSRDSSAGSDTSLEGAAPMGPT

As to `CNCC[C@H](Oc1cccc2ccccc12)c1cccs1`, the z-score in test [1] is 0.369 (inactive) and 0.383 (inactive). Further, the red/green cell ratio (normalised) in test [2] is 0.93 (inactive). Also, the normalised cell number in test [2] (setting [21]) came to 1.07; in test [2] (setting [22]), 1. For the same compound, the AC50 in test [3] is 1320 nM (active). For the same compound, the result in [4] was inactive. Moreover, in test [5], the remaining NAD is 10 nM (inactive).

As for `Cc1cc2c(s1)Nc1ccccc1N=C2N1CCN(C)CC1`, the result in test [1], in [6], in test [3], in test [7], in [8] and in test [9] was inactive. Further, the compound was classed as inactive in [4] and in test [11]. Besides, the AC50 in [10] was 1180 nM (active). In addition, in test [5], the remaining NAD was 10 nM (inactive).

`COc1c(N2C[C@@H]3CCCN[C@@H]3C2)c(F)cc2c(=O)c(C(=O)O)cn(C3CC3)c12`: the z-score in [1] was -1.5 (inactive). Besides, the red/green cell ratio (normalised) in test [2] was 1.11 (inactive). For the same compound, the figures for the normalised cell number in test [2] (setting [21]) and in [2] (setting [22]) were 0.89 and 0.99, respectively. Moreover, the result in test [3], in test [7], in test [12], in test [8], in [9] and in test [10] was inactive. Moreover, the result in test [11] was inactive. For the same compound, the remaining NAD in test [5] is 10 nM (inactive).

On to `CC(=O)NC[C@H]1CN(c2ccc(N3CCOCC3)c(F)c2)C(=O)O1`, for which the z-score in [1] is 0.877 (inactive). Also, the compound was called inactive in test [6], in test [3], in [7], in test [12], in test [8] and in test [9]. The result in test [4], in test [10] and in test [11] was inactive. In addition, in test [5], the remaining NAD is 10 nM (inactive).

Take `CC1CC2C3CCC4=CC(=O)C=CC4(C)[C@@]3(Cl)C(O)CC2(C)C1(O)C(=O)CO` (stereo partly specified): the z-score in test [1] was 0.0119 (inactive).

Regarding `CC(C)(C)NC(=O)[C@@H]1C[C@@H]2CCCC[C@@H]2CN1C[C@@H](O)[C@H](Cc1ccccc1)NC(=O)[C@H](CC(N)=O)NC(=O)c1ccc2ccccc2n1`, in test [1], the z-score is 1.64 (inactive).

Consider `CCCCc1nc(Cl)c(CO)n1Cc1ccc(-c2ccccc2-c2nnn[nH]2)cc1`, for which the z-score in test [1] is -0.132 (inactive).

Turning to `COc1cc(C)c(/C=C/C(C)=C/C=C/C(C)=C/C(=O)O)c(C)c1C`, the compound was called inactive in test [7], in [10] and in [11]. Also, the concentration at half-maximal activity (AC50) in test [9] was 11800 nM (active).

For `COc1ccnc(CS(=O)c2nc3cc(OC(F)F)ccc3[nH]2)c1OC` (stereo unspecified), the z-score in test [1] was 0.437 (inactive).

In the case of `C=CCc1ccc(O)c(-c2ccc(O)c(CC=C)c2)c1`, the z-score in test [1] is -0.759 (inactive). In [3], the call was inactive. Besides, the AC50 in [12] is 23500 nM (active).

On to `CCC(C)(C)N=C(NC#N)Nc1cccnc1`, for which, in test [1], the z-score is -0.415 (inactive).

For `NC(=O)c1ncn(C2OC(CO)C(O)C2O)n1` (stereo unspecified), the inhibition was -16.1% (inactive) in [13] (at 0.5 µM, stronger effect = higher value); -16.5% in [13] (measured here: combination with BGB IC20, at 0.005 µM); 25.4% in test [13] (measured here: combination with BGB IC40, at 0.005 µM); -2.38% in test [13] (measured here: combination with BGB IC40, at 0.05 µM); -6.01% in test [13] (measured here: combination with cisplatin, at 0.5 µM, stronger effect = higher value); -20.9% in test [13] (measured here: combination with cisplatin, at 5 µM, stronger effect = higher value). In addition, the inhibition in test [14] (BGB combo, at 5 µM) was 31.2%; in test [14] (at 0.5 µM) it was 2.73% (inactive); in [14] (cisplatin combo, at 5 µM), -8.56%; in test [14] (setting [23]) it was 6.96%; in test [14] (setting [24]), 2.48%; in [14] (single agent, at 5 µM), 14%. In addition, the inhibition in [15] (BGB IC20 combo, at 0.005 µM) was 3.66%; in test [15] (BGB IC40 combo, at 0.005 µM), -0.335%; in [15] (BGB IC40 combo, at 0.05 µM), 6.2%; in test [15] (at 0.5 µM), -10.2% (inactive); in [15] (cisplatin combo, at 0.05 µM), 6.2%; in [15] (cisplatin combo, at 0.5 µM), -6.29%. The inhibition in [15] (cisplatin combo, at 5 µM) is -17.4%; in [15] (measured here: 5 uM single agent, at 5 µM) it was -2.81%; in test [16] (at 0.5 µM), 4.41% (inactive); in test [16] (measured here: with BGB IC20, at 0.5 µM) it was -12.9%; in test [16] (measured here: with BGB IC20, at 5 µM) it was 10.8%; in test [16] (measured here: with cisplatin IC20, at 0.5 µM), 14.3%. Moreover, the inhibition in test [16] (measured here: with cisplatin IC20, at 5 µM) is 0.254%; in [16] (single agent, at 5 µM), 2.26%; in [17] (at 0.5 µM) it was -5.54% (inactive); in test [17] (measured here: BGB combination, at 0.5 µM), 2.04%; in [17] (measured here: BGB combination, at 5 µM) it was -7.02%; in test [17] (measured here: cisplatin combination, at 0.5 µM), -11.9%. The inhibition was 6.23% in test [17] (measured here: cisplatin combination, at 5 µM); 6.99% (inactive) in test [18] (at 0.5 µM); 12.1% in test [18] (cisplatin combination, at 0.5 µM); -28.4% in test [18] (cisplatin combination, at 5 µM); 25.7% in [18] (measured here: BGB IC40 combination 0.05 uM, at 0.05 µM); 8.51% in [18] (single agent, at 5 µM). Moreover, the inhibition in test [19] (at 0.5 µM) is 9.1% (inactive); in test [19] (cisplatin combo, at 5 µM), 13.6%; in test [19] (measured here: BGB IC40 combination, at 0.05 µM), 7.76%; in test [19] (measured here: combination with cisplatin, at 0.5 µM), 29.4%; in test [19] (single agent, at 5 µM), -9.79%; in test [20] (at 0.5 µM), -15.9% (inactive). The inhibition in test [20] (setting [23]) was -14.4%; in test [20] (setting [24]) it was -16.7%; in [20] (single agent, at 0.05 µM) it was 17.7%; in [20] (single agent, at 5 µM), -14.1%.

As for `O=C1c2c(O)cc(O)cc2O[C@H](c2ccc(O)c(O)c2)[C@H]1O`, in test [1], the z-score is -0.839 (inactive). In addition, the outcome in test [7], in [9], in test [4], in test [10] and in [11] was inactive.

On to `O=C1C(c2c(O)[nH]c3ccccc23)=Nc2ccccc21`, for which the compound was called inactive in test [1], in test [7], in test [4], in test [10] and in test [11]. In addition, the half-maximal activity concentration (AC50) in [12] is 13200 nM (active).

On to `C[C@H]1[C@@H](OC(=O)CCC(=O)O)O[C@@H]2OC3(C)CC[C@H]4[C@H](C)CC[C@@H]1[C@@]24OO3`, for which the z-score in test [1] was -0.982 (inactive).

On to `O=c1ncc(F)c[nH]1`, for which the z-score in test [1] was -0.183 (inactive).

As to `COC(=O)Nc1nc2ccc(C(=O)c3ccc(F)cc3)cc2[nH]1`, the z-score in test [1] is 0.511 (inactive). Further, the results for the AC50 in [6], in test [9] and in test [10] were 417 nM (active), 332 nM (active) and 417 nM (active), respectively. The result in test [3] and in [4] was inactive.

Turning to `CC(C)OC(=O)CCC/C=C\C[C@@H]1[C@@H](CC[C@@H](O)CCc2ccccc2)[C@H](O)C[C@@H]1O`, in test [1], the z-score was -0.836 (inactive).

For `COc1cc(C[C@@H](CO)[C@H](CO)Cc2ccc(O)c(OC)c2)ccc1O`, the z-score in test [1] was 0.125 (inactive). Also, the result in test [6], in test [8], in test [9], in [10] and in test [11] was inactive.

On to `CN1[C@@H]2CC[C@H]1CC(OC(=O)C(CO)c1ccccc1)C2` (stereo partly specified), for which the remaining NAD in [5] is 10 nM (inactive).
